Test results as given in PubChem BioAssay (NCI).
This is part of a sample that, as a whole, favours compounds with a hit. Of some 83,000 tested, about 20% had one in any assay.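 Plates (96-well) were seeded with cells, treated with compound at one concentration, and incubated for 48 hours before percent growth was determined.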 A number with no mark means an inactive call. Calls of active or inactive are those of the source. Rule for the calls: active = growth percent below 10; inactive = the rest.

These compounds were tested on NCI/ADR-RES ovarian (assay: NCI-60 one-dose screen, 48 h (100 = growth as untreated, 0 = no growth, -100 = all killed)). Conditions: 10 µM unless noted.

SMILES | growth
C/C(=N\Nc1ccc(Cl)cn1)c1ccc2ccccc2n1 | -0.464% (active)
CCOC(=O)c1ccc2n1CCCc1cnc(NC(C)=O)nc1-2 | 108%
COC(=O)c1ccc2[nH]c(O)c(C(=Nc3ccc(N(C)C(=O)CN4CCN(C)CC4)cc3)c3ccc(C)cc3)c2c1 | 70.7%

These compounds were tested on T-47D breast in the same assay as above. Conditions: 10 µM unless noted.

SMILES | growth
C/C=C/C/C=C/[C@H](C)C[C@H](O)[C@@H]1C[C@@H]2O[C@H]2/C=C/[C@@H]2OC(C)(C)O[C@H]2/C=C/C[C@H](C)CC(=O)O1 | -4.89% (active)
COC1(OC)N=C(N)C2(C#N)C3(C(=O)Nc4ccccc43)C12C#N (stereo not drawn) | 95.8%
C/C=C/C/C=C/[C@H](C)C[C@H](O)[C@@H]1C[C@@H]2O[C@H]2/C=C/[C@H](O)[C@@H](O)/C=C/C[C@H](C)CC(=O)O1 | 69.9%
O=S(=O)(O)CCI | 99.4%
CCCCCCC(C)N(CC(C)(C)O)C(=O)c1ccc([N+](=O)[O-])cc1 (stereo not drawn) | 88.2%
COc1ccc(/C=C2\CCCC3=C2N=C2SC=NN2C3c2ccc(OC)c(OC)c2)cc1OC (stereo not drawn) | 52.5%
CC(C)(C)c1ccc(OCCOC(=O)CBr)cc1 | 94.2%
c1cc(C2CCCCC2)ccc1OCCCCCCN1CCNCC1 | 22.8%
CC(=O)c1ccc2c(c1)c1ccccc1n2C | 103%

The compounds below were run on BT-549 breast in the same assay as above. Conditions: 10 µM unless noted.

SMILES | growth
Brc1ccc(-c2nc3ccccc3s2)cc1 | 101%
c1cc[c]([Bi]([c]2ccccc2)[c]2ccccc2)cc1 | 96.8%
O=C1/C(=N\c2cc(=O)[nH]n2S(=O)(=O)c2ccccc2)Nc2ccccc21 | 106%
COc1cc(-c2nc3c(c(C)nc4c3nnn4-c3ccccc3)c(=O)o2)cc(OC)c1OC | 105%
CCC(C)C1NC(=O)C(CC(C)C)NC(=O)C(C)NC(=O)C(C(C)C)NC(=O)C(CCCCN)NC(=O)C(CC(C)C)NC(=O)C(C(C)C)NC(=O)[C@H](C)NC(=O)C(C(C)CC)NC(=O)C(CCCN=C(N)N)NC(=O)C(CCCCN)NC(=O)C(CCCN=C(N)N)NC(=O)C(CCCCN)NC(=O)C([C@H](C)CC)NC(=O)C(CCCCN)NC1=O (stereo partly drawn) | 14.4%
COc1ccc(-c2nc(SCC(C)C)nc(Nc3ccc(C(=O)O)cc3)c2C#N)cc1 | 85.6%
Nc1nc2c(c3cnccc13)C(c1cccc(Cl)c1)Cc1cnccc1-2 (stereo not drawn) | -12% (active)
Oc1ccccc1\C=N/N=C/C=C/c1ccccc1 | 91.4%
COC(=O)c1ccc2[nH]c(O)c(C(=Nc3ccc(N(C)C(=O)CN4CCN(C)CC4)cc3)c3ccc(N)cc3)c2c1 | 81.5%
CC(C)OC(=O)c1ccc2n1CCCc1cnc(Nc3ccccc3)nc1-2 | 86.4%
CC(=O)Nc1ccc(C(=O)/C=C/c2ccc(N(C)C)cc2)cc1 | 101%
CCOC(=O)C1=C(c2ccccc2)NC(=O)NC1CN1C(=O)c2ccccc2C1=O (stereo not drawn) | 129%
CC/C(=N\Nc1nc2ccccc2n1C)c1ccccn1 | 21%
CCCCCCC(C)N(CC(C)(C)O)C(=O)c1ccc([N+](=O)[O-])cc1 (stereo not drawn) | 99%
O=C1C(=O)c2ccccc2C(O)=C1CCCc1ccc(Oc2ccccc2)cc1 | 60.9%
CCOC(=O)c1c2c(cn1Cc1ccccc1)-c1oncc1CC2 | 94.5%
C/C(=N\Nc1cccc(Cl)n1)c1ccccn1 | 22.9%
CC(=O)c1ccc2c(c1)c1ccccc1n2C | 96.1%
CCCCN(CCCC)CCCNc1c2c(nc3ccc(Cl)cc13)CCCC2 | 108%
COc1ccc(Cn2cc3c(c2)-c2oncc2CC3)cc1OC | 59.4%
C/C(=N\Nc1ccc(Cl)cn1)c1ccccn1 | 9.46% (active)
NC(=O)c1c(Nc2ccccc2)nn2cc(-c3nc4ccccc4s3)c(N)nc12 | 102%
COC(=O)c1ccc2[nH]c(O)c(C(=Nc3ccc(N(C)C(=O)CN4CCN(C)CC4)cc3)c3cccc(OC)c3)c2c1 | 11.2%
Cc1nc2c(nnn2-c2ccccc2)c2nc(-c3ccc(Cl)cc3)oc(=O)c12 | 107%
Clc1ccc(N/N=C(/c2ccccc2)c2ccccn2)nc1 | 55%
COc1ccc(-c2nnc(SCC(=O)Nc3ccc(C(=O)/C=C/c4cc(OC)c(OC)c(OC)c4)cc3)n2-c2ccccc2)cc1OC | -94.7% [100 µM] (active)
